Screening data deposited in PubChem by several laboratories.
Compounds with a hit are over-represented: about 8.9% of the library has one in this group of screens.
mHtt clearance – clearance of mutant huntingtin inclusions, primary screen, imaging, HeLa Exon1htt(103Q)mCFP, confocal imaging; aggregate imaging; zero = plate's median compound well; inhibition, % at 1.5 µM; 47,000 tested, 0.42% active; AID 853, 2007;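 active = inhibition of aggregate fluorescence above about 70%, also judged a hit by eye on the cell image, limit read from the data, passing the limit was not always enough; inconclusive = no rule stated for this call; inactive = not judged a hit on image review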;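 note: cells exposed to compound for three days before fixation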
WNV protease inh – inhibitors of WNV NS2B-NS3 protease, primary screen, biochemical, fluorogenic substrate. z-score (test concentration not listed). 65,000 tested, 0.18% active. AID 577, 2007. Genome polyprotein (West Nile virus), P06935. fluorogenic substrate Ex360/Em465; stronger effect = lower value; in the data active = z-score below about -3
Target sequence (P06935 1371-1501 limits assumed): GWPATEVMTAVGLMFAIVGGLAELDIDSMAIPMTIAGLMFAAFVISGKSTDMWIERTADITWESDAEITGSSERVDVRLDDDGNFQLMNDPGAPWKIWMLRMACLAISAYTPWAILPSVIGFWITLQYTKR
Target sequence (P06935 1502-1679 limits assumed): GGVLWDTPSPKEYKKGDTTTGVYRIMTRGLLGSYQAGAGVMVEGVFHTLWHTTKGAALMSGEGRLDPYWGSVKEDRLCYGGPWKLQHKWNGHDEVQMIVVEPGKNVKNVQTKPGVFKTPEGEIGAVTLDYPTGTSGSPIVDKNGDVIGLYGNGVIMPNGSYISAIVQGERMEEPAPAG
M1 antag – antagonists of rat M1 muscarinic receptor; CHO-M1 cells, Fluo-4 calcium, ACh EC80 antagonist mode; stronger effect = lower value; AID 628, 2007; 64,000 tested, 3.4% active; B-score at 10 µM; Muscarinic acetylcholine receptor M1 (Rattus norvegicus), P08482;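 active = calcium fluorescence response, raw or row-and-column corrected B-score, differing from the plate sample mean either way at a set confidence level, mostly lower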
M1 ag – M1 muscarinic receptor agonists, primary screen, CHO-M1 cells, Fluo-4 calcium, agonist mode; Muscarinic acetylcholine receptor M1; Fluo-4 calcium fluorescence; stronger effect = higher value; B-score at 10 µM; 64,000 tested, 3% active; AID 626, 2007;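 active = fluorescence rise, raw or as B-score row- and column-corrected plate score, outside the 99.7% band of its plate's samples, either direction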
D1 mod – D1 CRE-luciferase signal change, two-sided – cell-based, HEK293 D1, dopamine EC30, D1 allosteric modulator project, primary screen | B-score at 10 µM | D(1A) dopamine receptor (Homo sapiens), P21728 | AID 641, 2007 | 58,000 tested, 5.9% active | dopamine EC30 potentiation; actives deviate in either direction;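 active = luminescence count or its row- and column-corrected plate score outside the 99.7% band of the plate's sample wells, on either side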
D1 mod confirm – D1 receptor positive allosteric modulators, retest, confirmation, cell-based, HEK293 D1, CRE-luciferase, duplicate; shares compounds with D1 mod; dopamine EC30 potentiation; stronger effect = higher value; luminescence at 10 µM; 2,200 tested, 88% active; AID 642, 2007;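 active = luminescence in either of two replicates above the same-plate mean plus 3 SD of the low-dose dopamine control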
D1 no dopamine – D1 receptor agonism without dopamine, confirmation, mechanism study for D1 allosteric modulator project, cell-based, HEK293 D1, CRE-luciferase, secondary assay 1. luminescence, no dopamine; stronger effect = higher value. luminescence at 10 µM. shares compounds with D1 mod. 1,900 tested, 0.8% active; in the data active = luminescence above about 3900
Isoprot counter – alters isoproterenol CRE-luciferase response in HEK293 cells | calls only at 10 µM | 2,200 tested, 63% active | HEK293 D1 CRE-luciferase, isoproterenol EC30 counter-screen | shares compounds with D1 mod | AID 647;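 active = luminescence in either replicate above plate mean of wells with a partly effective reference agonist dose plus 3 SD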;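 note: isoproterenol raises cAMP through native beta-adrenoceptor Gs so signal bypasses D1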
Starred values were filed as active, the others as inactive; i = inactive; ? = inconclusive; · = no result given; + = active, no number.

SMILES	mHtt clearance	WNV protease inh	M1 antag	M1 ag	D1 mod	D1 mod confirm	D1 no dopamine	Isoprot counter
Brc1ccccc1Cn1c(-c2cncs2)nc2ccccc21	-2.2	-0.26	-0.436	0.776	10.2*	19056*	1708	+
C/C(N)=C(/C#N)C(=O)CSc1nnc(Nc2cccc(C)c2)s1	·	0.61	-0.000986	-0.0489	2.75	·	·	·
CC1C(C#N)=C(N)OC2=C1C(=O)CCC2 (stereo not given)	·	-0.22	-0.159	-0.165	·	·	·	·
COc1cc(CN(C)CC(=O)c2[nH]c(C)c(C(C)=O)c2C)ccc1OC(F)F	·	0.58	-1.75	1.49	5.02*	7936*	1244	+
Cc1cccc(-n2c(=O)[nH]c3c(C(N)=O)nc(C(C)C)nc32)c1	·	-0.63	0.0195	0.362	5.53*	10016*	1376	i
CCNc1nc(Oc2ccc(=O)n(-c3ccccc3)n2)nc(N2CCOCC2)n1	-6.1	-0.5	1.52	0.0103	10.3*	18936*	1592	+
N#Cc1c(-c2cccnc2)c2c([nH]c1=S)CCCC2	-151.7	1.43	0.889	-0.952	0.627	·	·	·
COc1cccc(C2=CC(c3ccc(N(C)C)cc3)n3nnnc3N2)c1 (stereo not given)	-7.3	-0.46	-0.00108	0.591	·	·	·	·
COc1ccc(-c2noc(CCN3C(=O)c4ccccc4C3=O)n2)cc1OC	-21.5	0.04	1.25	-0.251	2.61*	17536*	1456	i
Cc1onc(-c2ccccc2)c1C(=O)Nc1nc2c(s1)CCCC2	22.5	0.31	0.405	-0.00843	0.0534	·	·	·
Cc1noc(/C=C/N(C)C)c1S(=O)(=O)N1CCCC(C(=O)NC2CCCCC2C)C1 (stereo not given)	·	-0.72	-0.564	0.149	0.105	·	·	·
Cc1ccc2[nH]c3c(c2c1)CN(C(=O)CN1c2ccc(F)cc2CCC1C)CC3 (stereo not given)	-7.5	·	·	·	·	·	·	·
CCCNc1nc2c(c(=O)[nH]c(=O)n2C)n1CCC(C)C	·	-0.59	1.48	0.197	7.52*	12920*	1500	+
Cc1cc(O)c(C=Nc2cccc(Cl)c2)c(=O)o1	·	0.88	0.117	-0.673	3.78*	8536*	1512	i
O=C(CSc1nnnn1C1CCCC1)N1CCCc2ccccc21	·	0.19	-0.374	0.000273	0.671	·	·	·
CCCC(=O)Nc1cccc(-c2nc3cc(C)c(C)cc3o2)c1	·	-0.01	-0.424	0.0119	0.0955	·	·	·
O=c1c2ccccc2nc2sc3ccccc3n12	-15.9	1.32	-0.0658	-0.0459	-0.0623	·	·	·
CCOC(=O)/C=C1\NC(C)(C)Cc2cc(OC)c(O)cc21	-11.9	-0.8	0.561	0.988	3.96*	8420*	1572	i
COc1ccc(CN/C(C)=C(/C#N)C(N)=O)cc1OC	-9.2	0.18	-0.948	-0.114	3.48*	7928*	·	+
COCc1cc(C)nc2sc(C(=O)N3CCN(c4ccccc4)CC3)c(N)c12	·	0.39	0.0725	0.424	4.59*	8080*	1512	i
CCCOC(=O)NC(CC)COC(=O)Nc1cccc(C)c1C (stereo not given)	·	-0.09	0.0777	-0.276	8.18*	6072	1720	i
COc1ccc(-n2c3c(cc(C(=O)Nc4ccc5c(c4)C(=O)NC5=O)c2=O)C(=O)CCC3)cc1	·	1.27	0.0554	1.2	0.145	·	·	·
Cn1c(C(=O)NC2CC2)cc2c(=O)n(C)c3ccccc3c21	27.4	-1.2	-0.759	1.72	0.25	·	·	·
C=CCN1C(=O)c2oc3ccccc3c(=O)c2C1c1ccc(O)c(OC)c1 (stereo not given)	·	1.87	-0.199	-0.675	8.12*	10008*	·	i
O=C(C1CC1)N1CCN(C(c2ccccc2)c2ccccc2)CC1	14.4	·	·	·	·	·	·	·
SMILES	mHtt clearance	WNV protease inh	M1 antag	M1 ag	D1 mod	D1 mod confirm	D1 no dopamine	Isoprot counter
CCOC(=O)c1ccc2c(c1)nc(SCc1cn3ccsc3n1)n2CC	-35.5	0.05	0.984	0.401	12.9*	23916*	1828	+
CCCCCn1c(SCC(=O)OC)nc2c1c(=O)[nH]c(=O)n2C	·	-0.43	-0.0713	-0.129	4.24*	14176*	1660	i
COc1cccc(OCC(=O)Nc2c(C(=O)Nc3ccc(OC)cc3OC)oc3ccccc23)c1	·	0.21	-0.382	-0.589	-1.71	·	·	·
CC(C)OC(=O)C(C#N)c1nc2ccccc2nc1N1CCCC1 (stereo not given)	·	1.06	-0.333	2.25	9.95*	20752*	1680	+
Cc1sc2ncnc(SCC(=O)N3CCCC3)c2c1C	·	-0.26	0.483	0.256	2.3*	7900*	1616	i
CC(C)NC(=O)CSc1nnc(-c2ccco2)n1N	10.9	·	·	·	·	·	·	·
COc1ccccc1N1C(=O)C2C3C=CC(C3)C2(C)C1=O (stereo not given)	·	-0.78	0.0143	-0.0568	0.0445	·	·	·
Cc1cc(C)nc(N2CCC(C(=O)Nc3cccc(C(F)(F)F)c3)CC2)n1	-26.9	-0.89	-0.71	0.0631	0.512	·	·	·
Cc1ccnc(SCCn2c(N3CC(C)CC(C)C3)nc3c2c(=O)n(C)c(=O)n3C)n1 (stereo not given)	30.8	-0.86	-0.16	0.216	3.02*	5916*	1664	+
NC(=O)c1oc2ccccc2c1NC(=O)c1ccc(F)cc1	14.8	0.18	-0.0395	-0.174	4.51*	7528*	1648	i
CNC(=O)c1[nH]cnc1C(=O)Nc1cccc(OC)c1	11.5	-0.33	0.167	-0.328	4.49*	10128*	1656	+
CCOC(=O)c1oc2ccccc2c1NC(=O)c1cc(OC)cc(OC)c1	6.9	-0.2	-0.0965	2.24	4.67*	13500*	·	+
CCOc1ccc2nc(NC(=O)CS(=O)(=O)c3ccc(C)cc3)sc2c1	-16.3	·	·	·	·	·	·	·
c1ccc(Oc2nc(NCc3ccco3)nc(NCc3ccco3)n2)cc1	·	-0.62	-0.168	0.103	5.17*	11736*	1696	+
O=C(CSc1ccc(-c2ccccc2)nn1)N1CCOCC1	-35.9	-0.83	0.0331	-0.0827	·	·	·	·
Cc1cc(C(=O)Nc2ccc(S(=O)(=O)Nc3nccs3)cc2)c(C)o1	-43.6	-0.25	-0.142	0.635	8.35*	16172*	1476	+
COc1cccc(-n2c(SC3CCOC3=O)nc3ccccc3c2=O)c1 (stereo not given)	0.3	0.08	-0.21	-0.137	13.5*	13364*	1604	+
